# This is part of a sample that, as a whole, favours compounds with a hit. Of some 83,000 tested, about 20% had one in any assay.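 Results are percent growth after 48 hours of single-concentration exposure. 100 means growth as in untreated cells, lower positive values show inhibition; negative values down to -100 show cell death.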 A number with no mark means an inactive call. The source made the active and inactive calls. The calls were made as follows: active = growth percent below 10; inactive = the rest.
# Tests used:
# Experiment in all cases: NCI-60 one-dose screen, 48 h (100 = growth as untreated, 0 = no growth, -100 = all killed)
# Details in all cases: 10 µM unless noted
# EKVX NSCLC = test system: EKVX NSCLC
# SN12C renal = test system: SN12C renal
# UO-31 renal = test system: UO-31 renal
# TK-10 renal = test system: TK-10 renal
# ACHN renal = test system: ACHN renal
# CAKI-1 renal = test system: CAKI-1 renal
# CCRF-CEM leukemia = test system: CCRF-CEM leukemia
# MOLT-4 leukemia = test system: MOLT-4 leukemia
# SR leukemia = test system: SR leukemia
# A498 renal = test system: A498 renal
Compound,growth (EKVX NSCLC),growth (SN12C renal),growth (UO-31 renal),growth (TK-10 renal),growth (ACHN renal),growth (CAKI-1 renal),growth (CCRF-CEM leukemia),growth (MOLT-4 leukemia),growth (SR leukemia),growth (A498 renal)
CN1C(=O)N(C)C2C1NN=c1s/c(=C\c3ccc([N+](=O)[O-])cc3)c(=O)n12 (stereo unspecified),87.5%,88.7%,63.5%,95.2%,53.6%,40.2%,70.4%,64.3%,22%,
NC(CCc1nc2ccccc2c(=O)[nH]1)C(=O)O (stereo unspecified),99.7%,96.6%,86.7%,102%,113%,87.5%,103%,103%,96.8%,
NCCNc1nc2ccccc2c2c(=O)c3cc(F)cc(Cl)c3sc12,-68.5% (active),-83.7% (active),-93.7% (active),-30.6% (active),-94.7% (active),-96.3% (active),-28.1% (active),29.1%,-27.7% (active),
CC(C)C[C@H](C(=O)N[C@H](C(N)=O)C(C)C)N1CC=CCN(OCc2ccccc2)S1(=O)=O,114% [2.5 µM],94.9% [2.5 µM],83.6% [2.5 µM],102% [2.5 µM],97.8% [2.5 µM],,92.4% [2.5 µM],82.5% [2.5 µM],93.4% [2.5 µM],108% [2.5 µM]
CCCSC1=NC2C(N(CC)C(=O)N2CC)N1/N=C/C=C/c1ccccc1[N+](=O)[O-] (stereo unspecified),53.6%,40.6%,44%,85.1%,41.5%,44.1%,16%,18.6%,9.32% (active),
Cc1nn(-c2nc3ccccc3[nH]2)c2c1C(c1ccc(OCC(N)=O)cc1)CC(=O)N2 (stereo unspecified),96.9%,101%,81.9%,114%,102%,,22.5%,-20.1% (active),117%,79.1%
COc1ccc(-c2nocc2-c2cccs2)cc1,91.6%,103%,88.2%,104%,103%,89.8%,105%,,128%,
CN1C(=O)N(C)C2Nn3c(s/c(=C4\C(=O)N(CCc5ccccc5)c5ccccc54)c3=O)=NC21 (stereo unspecified),58%,74.3%,62.9%,70.5%,59.3%,,53.1%,70.8%,30.4%,70.3%
COC(=O)/C(CCC=C(C)C)=C1\[C@@H](OC(C)=O)C[C@@]2(C)[C@H]1C[C@@H](O)[C@H]1[C@@]3(C)CC[C@H](NCCO)[C@@H](C)[C@@H]3CC[C@@]12C,99.6%,105%,78.9%,115%,97.3%,,101%,96.7%,98.3%,101%
COc1ccc(-c2cn[nH]c2-c2cc(OC)c(OC)c(OC)c2)cc1OCc1ccccc1,33.5%,62.3%,25.6%,50.9%,34.1%,28.9%,,64.5%,27.5%,
CN(C)/C=C1\SC(=Nc2ccc(Cl)cc2)NC1=O,95.6%,92.1%,90.4%,111%,103%,96.1%,106%,101%,123%,
CCN1C(=O)N(c2ccccc2)C2NN=c3s/c(=C4\C(=O)N(C(C)C)c5ccccc54)c(=O)n3C21 (stereo unspecified),55.9%,38.7%,55.6%,74.9%,37.1%,49.1%,,20.9%,14.6%,
CCCN1C(=O)N(CCC)C2C1NN=c1s/c(=C3\C(=O)N(C(C)C)c4ccccc43)c(=O)n12 (stereo unspecified),51%,65.9%,30.9%,78.9%,23.4%,31.7%,45.8%,46.3%,7.97% (active),
CNCCNc1nc2ccccc2c2c(=O)c3cccc(C)c3sc12,46.4%,32.5%,29.6%,41.7%,-29.9% (active),,21%,-29.5% (active),-29.9% (active),
Cc1ccc2nc(NC(=O)CSC(=S)N3CCN(c4ccccc4)CC3)sc2c1,109%,99%,88.2%,108%,100%,,,111%,98.7%,108%
COc1cc2nc(-c3cnc(N(C)C)nc3)nc(NC3CCN(Cc4ccccc4)CC3)c2cc1OC,-71.2% (active),-87.2% (active),-81.2% (active),-98.6% (active),-100% (active),,-31.3% (active),-16.5% (active),4.28% (active),
Cc1cc(OC(=O)c2ccc([N+](=O)[O-])cc2)nc2[nH]c(=O)sc12,92.1%,101%,82.1%,103%,103%,91.5%,106%,101%,108%,
COc1ccc(OC)c(/C=C/C(=O)c2c(C)nc3ccccc3c2/C=C/c2ccccc2)c1,79.4%,58.1%,60.3%,112%,74.6%,,9.58% (active),10.2%,,83.2%
O=C(c1ccccc1)N(C(=S)NCCc1ccc(Cl)cc1)c1ccc(Cl)cc1,83.5%,66.1%,59.1%,44.3%,64.5%,,80.7%,-10.7% (active),,91.4%
COc1cc(/C=C/C(=O)c2ccc(Nc3nc(NCCO)nc(N4CCOCC4)n3)cc2)cc(OC)c1OC,21.7%,16.3%,25.4%,35.3%,23.3%,,3.64% (active),0.216% (active),17.4%,2.25% (active)
CNCCNc1nc2ccccc2c2c(=O)c3cc(F)ccc3sc12,71.9%,67.2%,41.3%,60.2%,37.3%,44%,15.5%,-18.9% (active),13.6%,
O=C(N=Nc1c(O)[nH]c2ccccc12)c1oc2ccccc2c1CN1CCN(c2ccccc2)CC1,4.35% (active),11.5%,-52.2% (active),-45.1% (active),-85.2% (active),32.9%,19.7%,30.7%,1.67% (active),
O=C1Nc2ccccc2/C1=C/c1cccs1,73.2%,89.9%,62.2%,134%,86.7%,,97.2%,102%,121%,106%
COc1ccc(/C=c2\sc3n(c2=O)NC2C(N=3)N(C)C(=O)N2C)cc1 (stereo unspecified),98.4%,101%,77.6%,112%,105%,85%,95.7%,102%,86.8%,
O=Cc1c(OCc2cnnn2CC(=O)Nc2ccc(Br)cc2)ccc2ccccc12,82.1%,92.9%,66.3%,93.7%,80.1%,,97.4%,,95.9%,74.4%
COc1ccc(C2=C(c3cccc(OC)c3)C(=O)c3ccc(C)nc3C2=O)cc1,75.3%,40.6%,25.4%,93.8%,33.6%,34.2%,19.1%,-31.5% (active),28.5%,
COc1ccc(C2C3=C(COC3=O)N(CCO)c3cc4c(cc32)CCC4)cc1OC (stereo unspecified),23.3%,38.8%,42%,14.1%,47.6%,8.75% (active),,,25%,
CCN1C(=O)N(CC)C2C1NN=c1s/c(=C3\C(=O)N(C(C)C)c4ccccc43)c(=O)n12 (stereo unspecified),31.5%,21.6%,45.4%,56.5%,25.4%,,9.92% (active),13.8%,10.6%,-2.49% (active)
COc1ccc2oc(=O)cc(Cn3cc(Cn4cnc5c4c(=O)n(C)c(=O)n5C)nn3)c2c1,103%,95.9%,83.3%,100%,98.7%,,106%,,106%,103%
N#C/C(=C\c1c(-c2ccccc2)[nH]c2ccccc12)S(=O)(=O)c1ccccc1,61.7%,54%,51.2%,69.4%,59.4%,,,,17.9%,24.2%

# From PubChem BioAssay (NCI)
